SRC1 inh: inhibits human SRC1 coactivator | Q15788 | HEK293 GAL4-SRC1 luciferase reporter, luminescence | inhibition, % at 3.6 µM | 360,000 compounds, 0.12% hits;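 active means inhibition above the campaign mean plus 3 SD, with each screening campaign given its own cutoff, cut at about 60% in these data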;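 further: 0% = DMSO treated cells and 100% = gossypol at 36 µM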
NR2F2 inh: inhibitors of human COUP-TFII (NR2F2). P24468. HEK293T NGFI-A luciferase reporter, luminescence. inhibition, % at 8.6 µM. 370,000 compounds, 0.7% hits. AID 686940;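 active means inhibition above a per-plate cutoff, mean inhibition of test wells between control levels plus 3 SD, cut at about 38% in these data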;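 further: cells cotransfected with COUP-TFII expression vector driving the NGFI-A reporter; 0% = median of COUP-TF2 test wells and 100% = reporter-only cells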
NCOA3 inh: inhibits human SRC3 coactivator. Q9Y6Q9. HEK293 GAL4-SRC3 luciferase reporter, luminescence. inhibition, % at 3.6 µM. 360,000 compounds, 0.17% hits. AID 588352;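 active means inhibition above a per-campaign cutoff, the mean of all compounds plus 3 SD, cut at about 60% in these data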;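 further: 0% = DMSO-treated cells and 100% = gossypol-treated cells at 36 µM; higher means less SRC3-driven luciferase light from the GAL4 reporter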
NCOA2 inhibitor: inhibits human steroid receptor coactivator 2. 370,000 compounds, 0.17% hits. HEK293 GAL4-SRC2 luciferase reporter, luminescence. AID 651957. inhibition, % at 9 µM;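 active means inhibition above the mean inhibition of all tested compounds plus 3 SD, set per campaign, cut at about 52% in these data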;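 further: 0% = DMSO treated cells and 100% = cells given Gossypol at 36 µM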
LRH-1 inv ag: inverse agonists of human LRH-1 (NR5A2); AID 602396; 360,000 compounds, 0.13% hits; HEK293T StAR-luciferase reporter, LRH-1 transfected, 24 h; inhibition, % at 3.6 µM; O00482;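 active means inhibition above the mean inhibition of all tested compounds plus 3 SD, cut at about 73% in these data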;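 further: 0% = DMSO wells and 100% = reporter-only cells lacking LRH-1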
VP16 Luc counter: counter-screen for COUP-TFII antagonists: inhibitors of VP16 | AID 687007 | HEK293 Gal4-VP16 luciferase reporter, luminescence | 2,500 compounds, 25% hits | shares compounds with NR2F2 inh | inhibition, % at 8.5 µM; in the data active means inhibition above about 13%
NR2F2 inh conf: COUP-TFII (NR2F2) inhibition, confirmation assay; shares compounds with NR2F2 inh; HEK293 NGFI-A luciferase reporter, luminescence; inhibition, % at 8.5 µM; 2,500 compounds, 45% hits; AID 687008;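 active means mean inhibition over three repeats above a set limit taken from the earlier primary screen, cut at about 38% in these data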;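 further: 100% = cells given the luciferase reporter alone without the COUP-TF2 vector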
Numbers without * were called inactive; x = not tested or not shown; ! = a repeat was not active. Hits are enriched below; roughly 0.81% of the tested compounds scored in any of these assays.

SMILES	SRC1 inh	NR2F2 inh	NCOA3 inh	NCOA2 inhibitor	LRH-1 inv ag	VP16 Luc counter	NR2F2 inh conf
COC(=O)Cc1nnn2c1[C@H](C)[C@@H](OC)c1ccc(C(F)(F)F)cc1-2	x	2	x	-9	x	x	x
CCOC(=O)c1c(C)nn(-c2ccc(NC(=O)c3c(C)noc3C)cc2)c1C	20	5	22	54*	3	x	x
O=S1(=O)c2ccc(N3CCCC3)cc2Oc2ccccc2CN1Cc1cn(Cc2ccc(Cl)cc2)nn1	x	-5	x	-6	x	x	x
CCCCCCCCn1c2c(c(=N)c3ccccc31)CCC2	24	90*	78*	20	84*	13*	73*
Cc1cc(C)n(-c2ccc(C(=O)Nc3ccc4c(c3)OCO4)cc2)n1	-64	-46	-39	-20	-46	x	x
O=C(Nc1cccc(Cl)c1)c1ccc(F)c(S(=O)(=O)NCc2cccs2)c1	6	38*	20	8	8	-10	13
Cc1sc(NC(=O)c2ccco2)c(C(c2cccnc2)N2CCC(C)CC2)c1C (centres undefined)	31	51*	27	10	29	2	49*
CC(=O)N1c2ccc(S(=O)(=O)N3CCCC(C(=O)Nc4ccc(C)cc4)C3)cc2CC1C (centres undefined)	2	-3	-6	5	-6	x	x
Cc1nnc(-n2cccc2)s1	x	8	x	4	x	x	x
Cc1cc(C)n(-c2ccc(C(=O)Nc3ccc(C)c(S(=O)(=O)N(C)C)c3)cc2)n1	8	48*	22	12	3	-4	24
CN(C)c1ccc(C(=O)NC2CCCCN(Cc3cccc(Cl)c3)C2=O)cc1 (centres undefined)	x	-16	x	-35	x	x	x
CCOc1ccccc1C(=O)Nc1cc2c(cc1N1CCCC1)n(CC)c(=O)n2CC	24	41*	32	-3	47	-3	22
CCOC(=O)N1CCN(C(=O)c2ccc3c(c2)NC(=O)/C(=C\c2ccc(OC)c(OC)c2)S3)CC1	13	7	-6	12	-15	x	x
CN(CCO)C1CN(Cc2cn(Cc3ccccc3F)nn2)S(=O)(=O)C1 (centres undefined)	x	-4	x	4	x	x	x
O=C(N/N=C/c1ccc([N+](=O)[O-])o1)c1ccc2c(c1)OCO2	-36	54*	-17	67*	48	45*	44*
COc1cccc(N2CCN(c3ncnc4c3[nH]c3ccccc34)CC2C)c1 (centres undefined)	x	76*	x	61*	x	19*	84*
CC(=O)c1c(C)[nH]c(C(=O)C(C)Sc2nnc(NC3CC3)s2)c1C (centres undefined)	11	37*	25	-8	32	-7	12
Nc1ccc2c(c1)C(=O)C(=O)c1ccccc1-2	85*	102*	93*	94*	105*	97*	110*
C[C@@H]1C[C@@H]2OC(=O)[C@]3(C)[C@H]2[C@@H](OC3(C)O)[C@]2(C)C(=O)C=C[C@H]12 (some centres undefined)	13	-25	-18	-35	-12	x	x
Nc1nc(Cl)c(N)c(NCC2(CO)CC(CCc3ccccc3)C2)n1 (centres undefined)	5	58*	14	29	7	x	x
Cc1ccccc1N=Nc1ccc(O)c2ncccc12	12	-13	7	-2	4	x	x
CCc1ccc(-c2cn3nc(C)c(C)nc3n2)cc1	-30	47*	-20	59*	-52	-42	-13
CC(=O)CC[C@@H]1CC[C@]2(CCCN(C(=O)c3ccno3)C2)O1	x	9	x	-22	x	x	x
COc1ccc(Oc2nc(C)nc3c2oc2ccccc23)cc1	0	42*	5	25	17	-1	12
O=C(NC1CCCCN(Cc2cccc(C(F)(F)F)c2)C1=O)c1ccc(Cl)cc1 (centres undefined)	x	29	x	16	x	x	x
CC(C)Nc1ncnc2ccc(Br)cc12	66*	53*	62*	46	47	19*	45*
COC(=O)c1cc2c(c3c4cc(F)ccc4n(S(=O)(=O)c4ccccc4)c13)C(=O)N(Cc1ccco1)C2	x	10	x	23	x	x	x
O=C(CCCN1C(=O)S/C(=C\c2ccccc2)C1=O)NNC(=O)c1ccccc1O	60	61*	71*	78*	42	82*	87*
